PubChem BioAssay
The source made the active and inactive calls.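 Rule for the calls: active = thallium flux through the channel raised or lowered by more than 3 SD from vehicle-only wells, actives on both sides; inactive = the rest.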

Tests used:
Test in all cases: BK channel mutant inhibitors and activators – cell-based, U2OS BacMam, thallium flux, beta subunits, selectivity assay, profiling panel (AID 1259406);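 note: initial slope of Thallos dye fluorescence rise after thallium is added; log ratio against the mean of 0.3% DMSO vehicle wells on the same plate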
F380Y = conditions: U2OS BacMam BK variants, at 30 µM
F380Y/beta1 = conditions: U2OS BacMam BK variants, at 30 µM
F380Y/beta2Delta = conditions: U2OS BacMam BK variants, at 30 µM
F380Y/beta4 = conditions: U2OS BacMam BK variants, at 30 µM
[1] = target: Calcium-activated potassium channel subunit alpha-1 (Homo sapiens) + Leucine-rich repeat-containing protein 26 (Homo sapiens) (UniProt Q12791+Q2I0M4); conditions: U2OS BacMam BK variants, F380Y/Slo1WT/gamma1, at 30 µM
Sequence of Calcium-activated potassium channel subunit alpha-1 (Homo sapiens) + Leucine-rich repeat-containing protein 26 (Homo sapiens) (Q2I0M4 whole entry, looked up, one chain of several): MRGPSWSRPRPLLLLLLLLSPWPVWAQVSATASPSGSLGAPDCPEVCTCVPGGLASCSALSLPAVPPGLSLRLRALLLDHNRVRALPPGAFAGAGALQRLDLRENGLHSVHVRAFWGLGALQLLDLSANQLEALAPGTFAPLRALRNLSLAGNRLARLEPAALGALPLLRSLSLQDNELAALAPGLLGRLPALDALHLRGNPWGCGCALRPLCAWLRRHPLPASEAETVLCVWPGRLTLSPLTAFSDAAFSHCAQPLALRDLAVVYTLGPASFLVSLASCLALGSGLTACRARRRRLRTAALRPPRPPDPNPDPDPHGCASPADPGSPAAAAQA

R275C = conditions: U2OS BacMam BK variants, at 30 µM
R275C/beta1 = conditions: U2OS BacMam BK variants, at 30 µM
R275C/beta2Delta = conditions: U2OS BacMam BK variants, at 30 µM
R275C/beta4 = conditions: U2OS BacMam BK variants, at 30 µM
R275C/Slo1WT/beta2 = conditions: U2OS BacMam BK variants, at 30 µM

Measured: log fold change Tl+ flux

N#Cc1c(F)cccc1NC1CCN(Cc2ccccc2)CC1
active: F380Y/beta4 -0.103
inactive: F380Y -0.0529 | F380Y/beta1 -0.0783 | F380Y/beta2Delta -0.0626 | [1] -0.0887 | R275C -0.0649 | R275C/beta1 -0.0261 | R275C/beta2Delta -0.0118 | R275C/beta4 -0.0356 | R275C/Slo1WT/beta2 -0.0644

Cc1ccc(C(=O)CC(=CC(=C(C#N)c2ccc([N+](=O)[O-])cc2)c2ccc(C)cc2)c2ccccc2)cc1
inactive: F380Y 0.00161 | F380Y/beta1 0.0132 | F380Y/beta2Delta -0.0182 | F380Y/beta4 -0.0433 | [1] -0.0481 | R275C -0.0132 | R275C/beta1 -0.025 | R275C/beta2Delta -0.0508 | R275C/beta4 -0.0482 | R275C/Slo1WT/beta2 -0.0297

O=S(=O)(c1ccc(-c2cc(C(F)(F)F)on2)s1)N1CCc2c([nH]c3ccc(F)cc23)C1
inactive: F380Y 0.0233 | F380Y/beta1 0.0471 | F380Y/beta2Delta 0.0355 | F380Y/beta4 0.0473 | [1] 0.0308 | R275C 0.0283 | R275C/beta1 -0.0189 | R275C/beta2Delta 0.0168 | R275C/beta4 -0.00429 | R275C/Slo1WT/beta2 0.00527

CCCCCCCCCCCCSC(=S)NCC1CCCO1 (stereo not given)
inactive: F380Y 0.0353 | F380Y/beta1 0.0262 | F380Y/beta2Delta 0.0128 | F380Y/beta4 0.0306 | [1] 0.0128 | R275C -0.00711 | R275C/beta1 -0.0124 | R275C/beta2Delta 0.0322 | R275C/beta4 -0.00355 | R275C/Slo1WT/beta2 -0.00192

Cc1nn(C)c2ncc(C(N)=O)c(Oc3ccc(Cl)cc3)c12
inactive: F380Y -0.00628 | F380Y/beta1 -0.0132 | F380Y/beta2Delta 0.0115 | F380Y/beta4 0.049 | [1] 0.0214 | R275C -0.017 | R275C/beta1 0.00427 | R275C/beta2Delta 0.0253 | R275C/beta4 -0.0279 | R275C/Slo1WT/beta2 -0.0474

CC(=O)OCC(=O)C1(O)C(C)CC2C3CCC4CC(=O)C=CC4(C)C3C(O)CC21C (stereo not given)
inactive: F380Y 0.0723 | F380Y/beta1 -0.0034 | F380Y/beta2Delta -0.017 | F380Y/beta4 0.0362 | [1] -0.00155 | R275C 0.00844 | R275C/beta1 0.0348 | R275C/beta2Delta 0.0375 | R275C/beta4 0.0527 | R275C/Slo1WT/beta2 0.00132

NC(=O)c1nnn(-c2ccc([N+](=O)[O-])cc2)c1-c1ccccc1
inactive: F380Y 0.0114 | F380Y/beta1 -0.0124 | F380Y/beta2Delta 0.0187 | F380Y/beta4 0.0444 | [1] 0.0451 | R275C -0.0124 | R275C/beta1 -0.0135 | R275C/beta2Delta 0.0277 | R275C/beta4 0.0182 | R275C/Slo1WT/beta2 -0.00577

O=C(Nc1csc(Cc2c(Cl)cccc2Cl)n1)NN1CCOCC1
active: F380Y/beta4 0.11
inactive: F380Y 0.0786 | F380Y/beta1 0.0031 | F380Y/beta2Delta 0.0515 | [1] -0.0174 | R275C -0.0115 | R275C/beta1 0.0073 | R275C/beta2Delta 0.0159 | R275C/beta4 0.00549 | R275C/Slo1WT/beta2 -0.0281

FC(F)(F)c1cc(C=Cc2noc(-c3ccc(CN4CCCC4)cc3)n2)cc(C(F)(F)F)c1
inactive: F380Y -0.0963 | F380Y/beta1 0.0303 | F380Y/beta2Delta -0.0239 | F380Y/beta4 -0.0108 | [1] 0.0236 | R275C -0.0044 | R275C/beta1 0.00631 | R275C/beta2Delta -0.0502 | R275C/beta4 -0.00136 | R275C/Slo1WT/beta2 -0.00667

CSc1n[nH]c(N)c1S(=O)(=O)C(C)C
inactive: F380Y 0.0369 | F380Y/beta1 0.0175 | F380Y/beta2Delta 0.0116 | F380Y/beta4 -0.00921 | [1] 0.0306 | R275C -0.018 | R275C/beta1 0.0133 | R275C/beta2Delta -0.00282 | R275C/beta4 0.0217 | R275C/Slo1WT/beta2 0.0141

CCSc1n[nH]c(=S)s1
inactive: F380Y -0.0724 | F380Y/beta1 0.0129 | F380Y/beta2Delta 0.00494 | F380Y/beta4 0.00824 | [1] -0.0169 | R275C 0.0305 | R275C/beta1 -0.0034 | R275C/beta2Delta 0.0134 | R275C/beta4 0.0178 | R275C/Slo1WT/beta2 0.00702

CS(=O)(=O)Nc1ccc(N2CCN(c3ccc(C(F)(F)F)cn3)CC2)nc1
inactive: F380Y 0.0216 | F380Y/beta1 0.0253 | F380Y/beta2Delta 0.0364 | F380Y/beta4 0.0379 | [1] 0.0373 | R275C 0.0255 | R275C/beta1 0.0101 | R275C/beta2Delta 0.0279 | R275C/beta4 0.0149 | R275C/Slo1WT/beta2 0.0171

O=C(c1ccccc1)c1ccc2c(c1)Cc1ccccc1-2
inactive: F380Y 0.00926 | F380Y/beta1 -0.00651 | F380Y/beta2Delta 0.0385 | [1] -0.0649 | R275C/beta1 -0.0486 | R275C/beta2Delta -0.00396 | R275C/beta4 0.00762 | R275C/Slo1WT/beta2 -0.0152
active: F380Y/beta4 -0.103 | R275C -0.0862

Cn1cnc2cccc(F)c2c1=N
inactive: F380Y -0.0259 | F380Y/beta1 0.000586 | F380Y/beta2Delta -0.0156 | F380Y/beta4 0.0474 | [1] 0.038 | R275C 0.0169 | R275C/beta1 0.0241 | R275C/beta2Delta -0.00275 | R275C/beta4 0.00326 | R275C/Slo1WT/beta2 0.0172

ONC=Nc1nonc1-c1cccnc1
inactive: F380Y 0.00986 | F380Y/beta1 -0.0105 | F380Y/beta2Delta -0.0403 | F380Y/beta4 0.000104 | [1] -0.0369 | R275C -0.0128 | R275C/beta1 0.016 | R275C/beta2Delta -0.0342 | R275C/beta4 -0.00156 | R275C/Slo1WT/beta2 0.00719

Cc1cc(-c2nn(C)c(=O)c3ccccc23)cc(C)c1O
inactive: F380Y 0.00104 | F380Y/beta1 0.0146 | F380Y/beta2Delta 0.00813 | F380Y/beta4 -0.0513 | [1] -0.0365 | R275C 0.0132 | R275C/beta1 0.0233 | R275C/beta2Delta -0.0115 | R275C/beta4 0.0138 | R275C/Slo1WT/beta2 -0.0205

CC1(C)CC(=O)C=C(NCCCCCCCCNC2=CC(=O)CC(C)(C)C2)C1
active: R275C/Slo1WT/beta2 -0.149
inactive: F380Y 0.000907 | F380Y/beta1 0.0262 | F380Y/beta2Delta 0.0043 | F380Y/beta4 0.0246 | [1] -0.0867 | R275C -0.0564 | R275C/beta1 -0.0828 | R275C/beta2Delta -0.0562 | R275C/beta4 -0.0723

CSc1nc(N)nc(-c2cccs2)n1
inactive: F380Y 0.02 | F380Y/beta1 0.0489 | F380Y/beta2Delta 0.0165 | F380Y/beta4 0.0265 | [1] 0.0393 | R275C -0.0182 | R275C/beta1 0.00143 | R275C/beta2Delta 0.042 | R275C/beta4 0.0144 | R275C/Slo1WT/beta2 0.0475

CCOC(=O)c1c[nH]n2c(=O)c3c(nc12)CCC3
inactive: F380Y 0.0447 | F380Y/beta1 0.0491 | F380Y/beta2Delta 0.00798 | F380Y/beta4 -0.00836 | [1] -0.00512 | R275C -0.0014 | R275C/beta1 0.00358 | R275C/beta2Delta 0.00309 | R275C/beta4 0.0387 | R275C/Slo1WT/beta2 -0.0235

O=c1[nH]c2ccc(Cl)cc2c2oc(-c3ccccc3)nc12
inactive: F380Y -0.0228 | F380Y/beta1 0.00567 | F380Y/beta2Delta -0.059 | F380Y/beta4 -0.0224 | [1] -0.0128 | R275C 0.01 | R275C/beta1 0.031 | R275C/beta2Delta 0.0322 | R275C/beta4 0.0357 | R275C/Slo1WT/beta2 -0.0021

O=C(CCn1nc(-c2ccc(F)cc2)ccc1=O)NCc1ccccc1
inactive: F380Y 0.0369 | F380Y/beta1 0.0341 | F380Y/beta2Delta 0.06 | F380Y/beta4 -0.00672 | [1] 0.0366 | R275C 0.021 | R275C/beta1 0.0385 | R275C/beta2Delta 0.0213 | R275C/beta4 0.037 | R275C/Slo1WT/beta2 0.000143

CCc1cc(C(=O)c2ccc(OC)cc2)c(NC(=O)CN2CCN(C)CC2)s1
inactive: F380Y -0.0314 | F380Y/beta1 -0.0083 | F380Y/beta2Delta -0.00202 | F380Y/beta4 -0.0121 | [1] 0.0213 | R275C -0.0119 | R275C/beta1 -0.00614 | R275C/beta2Delta 0.00802 | R275C/beta4 0.0372 | R275C/Slo1WT/beta2 -0.00941

O=C(NCC1CC1)c1ccccc1NS(=O)(=O)c1cccc2nonc12
inactive: F380Y 0.0757 | F380Y/beta1 0.0238 | F380Y/beta2Delta 0.0491 | F380Y/beta4 0.0071 | [1] -0.00954 | R275C 1.3e-05 | R275C/beta1 0.0417 | R275C/beta2Delta 0.0268 | R275C/beta4 0.0533 | R275C/Slo1WT/beta2 0.0216

O=C(NC(=O)c1ccccc1Oc1ccc(Cl)cc1Cl)Nc1cc(Cl)cc(Cl)c1
inactive: F380Y 0.0204 | F380Y/beta1 0.0216 | F380Y/beta2Delta -0.00408 | F380Y/beta4 -0.00832 | [1] 0.0199 | R275C 0.0363 | R275C/beta1 -0.0332 | R275C/beta2Delta 0.00447 | R275C/beta4 0.0362 | R275C/Slo1WT/beta2 -0.00947

NNC(=O)Cc1csc2nc(-c3ccccc3)nn12
inactive: F380Y 0.0124 | F380Y/beta1 0.00927 | F380Y/beta2Delta 0.017 | F380Y/beta4 0.00133 | [1] -0.0179 | R275C 0.0143 | R275C/beta1 0.0323 | R275C/beta2Delta 0.0113 | R275C/beta4 0.0106 | R275C/Slo1WT/beta2 0.0322

Cc1cc(Sc2nnc(N=CN(C)C)s2)c2ccccc2n1
inactive: F380Y 0.0126 | F380Y/beta1 0.0257 | F380Y/beta2Delta -0.0453 | F380Y/beta4 -0.0187 | [1] 0.011 | R275C 0.0403 | R275C/beta1 0.0231 | R275C/beta2Delta 0.0658 | R275C/beta4 0.0604 | R275C/Slo1WT/beta2 0.0405
